# Source: PubChem BioAssay (NCATS)
# Inconclusive results are not listed. A call without a number means that no potency is given here. A number with no mark means an inactive call. Active and inactive are the calls of the source. Calls follow the shape of the dose curve; as a rule, active = well fitted curve in the direction sought with a large enough effect; inconclusive = small, poorly fitted or top-dose-only effect, or another doubt; inactive = no such curve, though single readings can be large; an effect the other way counts as inactive or inconclusive.
# Key:
# [1] = test system: Zika virus NS2B-NS3 protease (linked construct); assay: Primary screen NINDS Rhodamine qHTS for Zika virus inhibitors (AID 1347160); also: nearly all actives have a fitted effect of over 55% in size
# Method in brief: (§1)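 Enzyme (25 nM, linked NS2B-NS3) was preincubated 15 min with compound in 10 mM Tris-HCl pH 8.0, 0.01% Tween 20. Rhodamine110 substrate (1.5 microM) was then added and fluorescence read at start and after 15 min.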
# [2] = test system: Zika virus NS2B-NS3 protease (unlinked complex); assay: Primary screen GU Rhodamine qHTS for Zika virus inhibitors: Unlinked NS2B-NS3 protease assay (AID 1347159); also: nearly all actives have a fitted effect of over 60% in size; also: potency is read from the fitted curve at half-maximal effect
# Method in brief: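 Enzyme 25 nM in Tris-HCl pH 8.0 + 0.01% Tween 20; compounds up to 114 microM, 15 min RT dark; + Rhod110 substrate 1.5 microM; read t0 and 15 min; delta fluorescence → % inhibition → 4-parameter Hill fit.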
# [3] = Tertiary RLuc qRT-PCR qHTS assay for Zika virus inhibitors (AID 1347169); also: top concentration of the series differs between compounds; nearly all actives have a fitted effect of over 55% in size
# Method in brief: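 Vero cells (1,000 per well) plated overnight at 37 degrees C, treated with compound in DMSO, then infected with recombinant ZIKV-RLuc (Cambodian) at MOI 1-2 for 48-72 hrs. Live-cell Renilla luciferase substrate added; luminescence read after 1-1.5 hrs.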
# [4] = Confirmatory screen NINDS Rhodamine qHTS for Zika virus inhibitors (AID 1347161);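 also: purified Zika NS2B-NS3 protease with linked NS2B cofactor domain and Rhodamine110 peptide substrate; series mostly up to about 110 µM; nearly all actives have a fitted effect of over 60% in size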
# Method in brief: as §1
# [5] = test system: Zika virus NS2B-NS3 protease (linked construct); assay: 384 well plate NINDS Rhodamine confirmatory qHTS for Zika virus inhibitors (AID 1347164);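 also: fluorescence from protease cleavage of Ac-LKRR-rhodamine 110 substrate; top concentration of the series differs between compounds; nearly all actives have a fitted effect of over 65% in size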
# Method in brief: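 Linked protease at a final 5 nM, 30 nM or 60 nM was preincubated ~15 min with compounds, then given 10 microM Ac-LKRR-Rhodamine 110. Fluorescence (ex 485/em 538 nm) after 25 min in the dark at room temperature.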
# [6] = Vero cells viability qHTS for Zika virus inhibitors (AID 1347167)
# Method in brief: (§2)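 qHTS titration; 24-48 h compound exposure, 37 degrees C/5% CO2; DMEM, 4% FBS; CellTiter Glo ATP luminescence.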
# [7] = HepG2 cells viability qHTS for Zika virus inhibitors (AID 1347168)
# Method in brief: as §2
# [8] = OV-KATE Cancer Cell Toxicity qHTS against the NCATS CANVASS Library (AID 1347345); details: OV-KATE cells viability, CellTiter-Glo luminescence, 72 h; also: potency is read from the fitted curve at half-maximal effect
# Method in brief: (§3)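 Per well, 1000 cells; exposure 72 h with compound at 11 final concentrations; readout CellTiter-Glo luminescence.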
# [9] = HPAF-II Cancer Cell Toxicity qHTS against the NCATS CANVASS Library (AID 1347346); details: HPAF-II viability, CellTiter-Glo ATP luminescence, 72 h; also: potency is read from the fitted curve at half-maximal effect; nearly all actives have a fitted effect of over 55% in size
# Method in brief: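 1000 HPAF-II cells/well; 4 h pre-incubation; 11-pnt compound titration; 72 h, 37 degrees C/5% CO2; CellTiter-Glo, 15 min RT; luminescence read.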
# [10] = UWB1.289 Cancer Cell Toxicity qHTS against the NCATS CANVASS Library (AID 1347347); details: UWB1.289 viability, CellTiter-Glo luminescence, 72 h; also: potency is read from the fitted curve at half-maximal effect; nearly all actives have a fitted effect of over 60% in size
# Method in brief: as §3
# [11] = OV-SAHO Cancer Cell Toxicity qHTS against the NCATS CANVASS Library (AID 1347348); details: OV-SAHO viability, CellTiter-Glo luminescence, 72 h; also: potency is read from the fitted curve at half-maximal effect; nearly all actives have a fitted effect of over 55% in size
# Method in brief: as §3
# [12] = Panc-1005 Cancer Cell Toxicity qHTS against the NCATS CANVASS Library (AID 1347349); details: Panc-1005 viability, CellTiter-Glo luminescence, 72 h; also: potency is read from the fitted curve at half-maximal effect; nearly all actives have a fitted effect of over 60% in size
# Method in brief: as §3
# [13] = U-118MG Cancer Cell Toxicity qHTS against the NCATS CANVASS Library (AID 1347351); details: U-118MG viability, CellTiter-Glo luminescence, 72 h; also: potency is read from the fitted curve at half-maximal effect
# Method in brief: as §3
smiles,measurement,setting,value
Cc1ccc(S(=O)(=O)Nc2ccccc2N2CCCCC2)s1,Potency,[1],inactive
CC1=CC(=O)C2(OC3OC(C)C(O)C(OC(=O)/C=C/c4ccccc4)C3O)C=COC(OC3OC(CO)C(O)C(O)C3O)C12 (stereo not drawn),Potency,[1],inactive
Cc1cc(=O)oc2c(C=O)c(O)ccc12,Potency,[2],79.4 µM (active)
same,Potency,[1],inactive
same,Potency,[3],inactive
C/C=C/c1ccc2oc(-c3ccc(O)c(OC)c3)c(C)c2c1,Potency,[1],inactive
C[C@@H]1O[C@@H](O[C@H]2[C@@H]3C=CO[C@@H](O[C@@H]4O[C@H](CO)[C@@H](O)[C@H](O)[C@H]4O)[C@@H]3[C@@]3(CO)O[C@@H]23)[C@H](OC(=O)/C=C/c2ccccc2)[C@H](O)[C@H]1O,Potency,[1],inactive
CCCCc1ccc(C(=O)Nc2cc(-c3ccc(Cl)cc3)nn2-c2ccc(Cl)cc2)cc1,Potency,[2],39.8 µM (active)
same,Potency,[1],inactive
same,Potency,[4],inactive
Cc1cc2c(c(=O)[nH]1)OC(C(O)CC(C)C)O2 (stereo not drawn),Potency,[1],inactive
COc1cc(Br)c(Nc2nc(-c3c(C)nc4ncccn34)cs2)c(Br)c1,Potency,[1],inactive
O=C(/C=C/c1ccc(O)cc1)N[C@@H](Cc1ccc(O)cc1)C(=O)O,Potency,[1],inactive
C[C@@H]1CCC/C=C/[C@H]2CC(=O)C[C@@H]2[C@@H](O)/C=C/C(=O)O1,Potency,[1],inactive
CC[C@]1(O)CC2CN(CCc3c([nH]c4ccccc34)[C@@](C(=O)OC)(c3cc4c(cc3OC)N(C=O)[C@H]3[C@@](O)(C(=O)OC)[C@H](OC(C)=O)[C@]5(CC)C=CCN6CC[C@]43[C@@H]65)C2)C1 (stereo partly drawn),Potency,[1],inactive
CC1OC(O[C@H]2CC[C@@]3(C)C(CC[C@]4(C)C3CC=C3C5CC(C)(C)CC[C@]5(C(=O)OC5OC(CO)C(OC6OC(COC7OCC(O)C(O)C7O)C(O)C(O)C6O)C(O)C5O)CC[C@]34C)C2(C)C)C(O)C(O)C1OC1OCC(OC2OCC(O)C(O)C2O)C(O)C1O (stereo partly drawn),"activity change, negative = inhibition",[1],-22.7% [at 10.7 µM]
CC1=C(CCC(C)O[C@@H]2O[C@H](CO)[C@@H](O)[C@H](O)[C@H]2O)C(C)(C)CCC1=O (stereo partly drawn),Potency,[1],inactive
Nc1ncnc2c([C@@H]3N[C@H](CO)[C@@H](O)[C@H]3O)c[nH]c12,Potency,[2],inactive
same,Potency,[1],inactive
same,Potency,[4],inactive
same,Potency,[5],inactive
same,outcome,[6],inactive
same,outcome,[7],inactive
C=CC1C(OC2OC(CO)C(O)C(O)C2O)OC=C2C(=O)N3C(C(=O)O)Cc4c([nH]c5ccccc45)C3CC21 (stereo not drawn),Potency,[1],inactive
COc1cc(C(=O)OC[C@H]2O[C@@H](Oc3ccccc3/C=C/C(=O)O)[C@H](O)[C@@H](O)[C@@H]2O)cc(OC)c1OC,Potency,[1],inactive
C=C(C(=O)O)C1CCC2(C)CCCC(C)(O)C2C1 (stereo not drawn),Potency,[1],inactive
CCC[C@@H]1O[C@@H]2C[C@H]3[C@@H]4CCC5=CC(=O)C=C[C@]5(C)[C@H]4[C@@H](O)C[C@]3(C)[C@]2(C(=O)CO)O1,Potency,[1],inactive
N#Cc1c(Oc2ccc(F)c(NC(=O)Cc3cccc(C(F)(F)F)c3)c2)ccc2nc(NC(=O)C3CC3)sc12,Potency,[2],inactive
same,Potency,[1],inactive
CC(C)=CCC/C(C)=C/CO[C@@H]1O[C@H](CO)[C@@H](OC(=O)/C=C/c2ccc(O)cc2)[C@H](O[C@@H]2O[C@@H](C)[C@H](O)[C@@H](O)[C@H]2O)[C@H]1O,Potency,[1],inactive
O=C(CCc1nnc2n(Cc3ccc(Cl)cc3)c(=O)c3ccccc3n12)NCCC1=CCCCC1,Potency,[1],inactive
CC/C=C/CC1=C(CCCCC(CCC(=O)O)OC(C)=O)CCC1=O (stereo not drawn),Potency,[1],inactive
Cc1ccccc1CN1C2=NCCN2C(=O)C2=C1CCN(Cc1ccccc1)C2,Potency,[1],inactive
C=C1C(=O)O[C@H]2[C@H]1CC/C(C)=C/CC[C@@]1(C)O[C@@H]21,Potency,[2],inactive
same,Potency,[1],inactive
same,Potency,[8],6.66 µM (active)
same,Potency,[9],21.1 µM (active)
same,Potency,[10],11.8 µM (active)
same,Potency,[11],7.47 µM (active)
same,Potency,[12],6.68 µM (active)
same,Potency,[13],6.68 µM (active)
CCc1cccc(CC)c1NC(=O)c1nn(C)c2c1CCc1cnc(Nc3ccc(C(=O)NC4CCN(C)CC4)cc3OC(F)(F)F)nc1-2,Potency,[1],inactive
CC1(C)CC2C(C1)C(C)(O)C13CC1(COC3=O)C2O (stereo not drawn),Potency,[2],inactive
same,Potency,[1],inactive
CCNC(=O)C1OC(n2cnc3c(N)nc(NCCc4ccc(CCC(=O)O)cc4)nc32)C(O)C1O (stereo not drawn),Potency,[2],inactive
same,Potency,[1],inactive
CC1CCC2(CO)C(C(=O)O)=CCCC2C1(C)CCc1ccoc1 (stereo not drawn),Potency,[1],inactive
CC(=O)O[C@H]1CC[C@@]2(C)C(CC[C@@H](C)[C@]23Cc2c(O)cc4c(c2O3)CN([C@@H](CCC(=O)O)C(=O)O)C4=O)C1(C)C (stereo partly drawn),Potency,[1],inactive
CN(C)CC1CCOC1(c1ccccc1)c1ccccc1 (stereo not drawn),Potency,[1],inactive
COC(=O)CCC(=O)OC[C@]1(C)CCC[C@@]2(C)C3CC[C@]4(C)C=CC3(CCC12)C4 (stereo partly drawn),Potency,[2],inactive
same,Potency,[4],inactive
CC(=O)O[C@H]1C[C@@](O)(C(C)C)C2[C@@H](OC(=O)c3ccc(O)cc3)C[C@@]3(C)O[C@H]3C[C@]21C (stereo partly drawn),Potency,[1],inactive
C=C1CC[C@@H]2[C@](C)(CO[C@@H]3O[C@H](CO)[C@@H](O)[C@H](O)[C@H]3O)[C@H](O)CC[C@@]2(C)[C@@H]1C/C=C1/C(=O)OC[C@H]1O,Potency,[1],inactive
